According to PubChem BioAssay AID1159580 (chemical genetic matrix, 2015):
“And” between values parts separate entries of the source, which are not always exact repeats. Equal entries are not always repeated. The whole screen tested about 5,500 compounds, of which about 2,000 (36%) were called active. Inconclusive results (about 18%) are left out. No stated cut-off is given here; in the data, active means normalized growth mostly below about 0.91 (no sharp cut-off); inconclusive means no clear call, values can overlap the other calls; inactive means mostly above about 0.92. Some of the results follow.

Experiment: chemical genetic growth profiling, strain panel (AID 1159580);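 further: tested at 20 µM; growth read once vehicle control cultures reached saturation at 30 °C; 1 = growth at the plate median or of vehicle wells; lower values mean less growth of the strain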
Details: S. cerevisiae deletion strains, growth OD

Measured: normalized growth

CN(C)[C@@H]1C(=O)C(C(N)=O)=C(O)[C@@]2(O)C(=O)C3=C(O)c4c(O)ccc(Cl)c4[C@@H](O)[C@H]3C[C@@H]12
inactive: locus YAL013W, strain DEP1, active compounds read low 1 | locus YAL021C, strain ccr4, active compounds read low 0.971 | locus YAL026C, strain drs2, active compounds read low 1 | locus YAL030W, strain snc1, active compounds read low 0.984 | locus YBL061C, strain skt5, active compounds read low 0.98 | locus YBR009C, strain hhf1, active compounds read low 1.04 | locus YBR021W, strain FUR4, active compounds read low 0.945 | locus YBR023C, strain chs3, active compounds read low 0.982 | locus YBR171W, strain sec66, active compounds read low 0.978 | locus YBR229C, strain ROT2, active compounds read low 1 | locus YBR231C, strain swc5, active compounds read low 0.991 | locus YBR279W, strain paf1, active compounds read low 0.994 | locus YCL011C, strain gbp2, active compounds read low 1.06 | locus YCL016C, strain dcc1, active compounds read low 0.964 | locus YCL029C, strain bik1, active compounds read low 0.992 | locus YCL061C, strain MRC1, active compounds read low 0.992 | locus YCL069W, strain vba3, active compounds read low 0.997 | locus YCR088W, strain abp1, active compounds read low 0.993 | locus YDL005C, strain med2, active compounds read low 0.983 | locus YDL035C, strain GPR1, active compounds read low 1.01 | locus YDL040C, strain nat1, active compounds read low 0.992 | locus YDL074C, strain BRE1, active compounds read low 0.994 | locus YDL101C, strain DUN1, active compounds read low 1 | locus YDL134C, strain PPH21, active compounds read low 1 | locus YDL185W, strain tfp1, active compounds read low 0.984 | locus YDL192W, strain arf1, active compounds read low 0.982 | locus YDR001C, strain nth1, active compounds read low 0.977 | locus YDR069C, strain doa4, active compounds read low 0.969 | locus YDR101C, strain arx1, active compounds read low 0.999 | locus YDR137W, strain rgp1, active compounds read low 0.921 | locus YDR159W, strain sac3, active compounds read low 1.06 | locus YDR162C, strain NBP2, active compounds read low 1.02 | locus YDR195W, strain ref2 1 | locus YDR297W, strain sur2, active compounds read low 0.979 | locus YDR318W, strain mcm21, active compounds read low 0.997 | locus YDR334W, strain swr1, active compounds read low 0.95 | locus YDR335W, strain msn5, active compounds read low 0.98 | locus YDR388W, active compounds read low 0.983 | locus YDR392W, strain spt3, active compounds read low 0.854 | locus YDR502C, strain sam2, active compounds read low 0.981 | locus YEL003W, strain gim4, active compounds read low 0.98 | locus YEL037C, strain rad23, active compounds read low 0.99 | locus YEL061C, strain CIN8 (second series), active compounds read low 0.988 | locus YEL061C, strain CIN8, active compounds read low 1 | locus YER015W, strain faa2, active compounds read low 0.988 | locus YER016W, strain bim1, active compounds read low 0.994 | locus YER110C, active compounds read low 0.98 | locus YER111C, strain swi4, active compounds read low 0.994 | locus YER155C, strain BEM2 (second series), active compounds read low 0.932 | locus YER155C, strain BEM2, active compounds read low 1.01 | locus YER167W, strain BCK2, active compounds read low 1.01 | locus YFR010W, strain ubp6, active compounds read low 0.991 | locus YGL078C, strain dbp3, active compounds read low 0.988 | locus YGL086W, strain mad1, active compounds read low 0.986 | locus YGL167C, strain pmr1, active compounds read low 0.988 | locus YGL173C, strain kem1, active compounds read low 0.985 | locus YGL227W, strain vid30, active compounds read low 0.982 | locus YGL240W, strain doc1, active compounds read low 0.95 | locus YGL248W, strain PDE1, active compounds read low 0.988 | locus YGL253W, strain hxk2, active compounds read low 0.981 | locus YGR078C, strain PAC10, active compounds read low 0.989 | locus YGR135W, strain pre9, active compounds read low 0.974 | locus YGR252W, strain gcn5, active compounds read low 0.879 | locus YHR013C, strain ard1, active compounds read low 0.973 | locus YHR027C, strain rpn1, active compounds read low 0.965 | locus YHR030C, strain SLT2, active compounds read low 1 and 1.02 | locus YHR079C, strain IRE1 (second series), active compounds read low 0.976 | locus YHR079C, strain IRE1, active compounds read low 1.04 | locus YHR094C, strain hxt1, active compounds read low 0.981 | locus YHR129C, strain ARP1, active compounds read low 1.01 | locus YHR142W, strain chs7, active compounds read low 0.981 | locus YHR200W, strain rpn10, active compounds read low 0.987 | locus YIL066C, strain RNR3, active compounds read low 1.01 | locus YIL073C, strain SPO22, active compounds read low 0.992 | locus YIL125W, strain kgd1, active compounds read low 0.983 | locus YIR030C, strain dcg1, active compounds read low 0.98 | locus YJL092W, strain hpr5, active compounds read low 0.987 | locus YJL095W, strain BCK1 (second series), active compounds read low 0.98 | locus YJL095W, strain BCK1, active compounds read low 0.998 and 1.03 | locus YJL115W, strain asf1, active compounds read low 0.98 | locus YJL129C, strain trk1, active compounds read low 0.984 | locus YJL134W, strain LCB3, active compounds read low 1 | locus YJL154C, strain vps35, active compounds read low 0.976 | locus YJL164C, strain tpk1, active compounds read low 1 | locus YJL166W, strain qcr8, active compounds read low 0.93 | locus YJL168C, strain set2, active compounds read low 0.983 | locus YJL187C, strain SWE1 (second series), active compounds read low 0.995 | locus YJL187C, strain SWE1, active compounds read low 0.988 | locus YJR043C, strain POL32, active compounds read low 0.984 | locus YJR066W, strain TOR1, active compounds read low 0.97 | locus YKL009W, strain mrt4, active compounds read low 1 | locus YKL068W, active compounds read low 0.986 | locus YKL085W, strain MDH1 (second series), active compounds read low 0.975 | locus YKL085W, strain MDH1, active compounds read low 0.975 | locus YKL160W, strain elf1, active compounds read low 0.93 | locus YKL190W, strain CNB1, active compounds read low 1 | locus YKR001C, strain vps1, active compounds read low 0.976 | locus YKR026C, strain gcn3, active compounds read low 0.998 | locus YKR091W, strain srl3, active compounds read low 0.98 | locus YLL001W, strain dnm1, active compounds read low 0.921 | locus YLL026W, active compounds read low 0.983 | locus YLL041C, strain sdh2, active compounds read low 0.993 | locus YLR027C, strain aat2, active compounds read low 1.01 | locus YLR039C, strain RIC1, active compounds read low 0.995 | locus YLR058C, strain SHM2, active compounds read low 0.998 | locus YLR102C, strain apc9, active compounds read low 0.981 | locus YLR113W, strain HOG1, active compounds read low 1.03 | locus YLR221C, strain rsa3, active compounds read low 0.956 | locus YLR258W, strain gsy2, active compounds read low 0.992 | locus YLR262C, strain YPT6 (second series), active compounds read low 0.938 | locus YLR262C, strain YPT6, active compounds read low 1.01 | locus YLR268W, strain sec22, active compounds read low 0.954 | locus YLR320W, strain mms22, active compounds read low 0.947 | locus YLR330W, strain CHS5, active compounds read low 1.01 | locus YLR342W, strain FKS1 (second series), active compounds read low 0.952 | locus YLR342W, strain FKS1, active compounds read low 0.99 | locus YLR357W, strain rsc2, active compounds read low 0.93 | locus YLR370C, strain arc18, active compounds read low 0.979 | locus YLR371W, strain rom2, active compounds read low 0.976 | locus YLR384C, strain iki3, active compounds read low 0.975 | locus YLR418C, strain cdc73, active compounds read low 0.939 | locus YML016C, strain PPZ1, active compounds read low 0.999 | locus YML032C, strain rad52, active compounds read low 0.988 | locus YML120C, strain ndi1, active compounds read low 0.928 | locus YML124C, strain tub3, active compounds read low 0.982 | locus YMR058W, strain fet3, active compounds read low 0.934 | locus YMR078C, strain ctf18, active compounds read low 0.982 | locus YMR125W, strain sto1, active compounds read low 0.918 | locus YMR129W, active compounds read low 0.989 | locus YMR205C, strain PFK2, active compounds read low 0.938 | locus YMR223W, strain ubp8, active compounds read low 0.977 | locus YMR231W, strain pep5, active compounds read low 0.991 | locus YMR307W, strain GAS1, active compounds read low 1.02 | locus YNL067W, strain RPL9B, active compounds read low 0.997 | locus YNL071W, strain lat1, active compounds read low 0.992 | locus YNL128W, strain TEP1, active compounds read low 1.01 | locus YNL183C, strain NPR1, active compounds read low 0.966 | locus YNL209W, strain ssb2, active compounds read low 0.975 | locus YNL233W, strain BNI4, active compounds read low 0.993 | locus YNL248C, strain rpa49, active compounds read low 0.956 | locus YNL250W, strain rad50, active compounds read low 0.99 | locus YNL271C, strain bni1, active compounds read low 0.983 | locus YNL298W, strain CLA4, active compounds read low 0.993 | locus YNL307C, strain MCK1, active compounds read low 0.994 | locus YNL322C, strain KRE1 (second series), active compounds read low 0.98 | locus YNL322C, strain KRE1, active compounds read low 0.999 | locus YNR049C, strain mso1, active compounds read low 0.978 | locus YNR052C, strain pop2, active compounds read low 0.998 | locus YOL012C, strain htz1 0.761 | locus YOL147C, strain pex11, active compounds read low 0.983 | locus YOR001W, strain rrp6, active compounds read low 1.05 | locus YOR061W, strain CKA2, active compounds read low 1 | locus YOR069W, strain VPS5, active compounds read low 1 | locus YOR070C, strain gyp1, active compounds read low 1.01 | locus YOR080W, strain dia2, active compounds read low 0.981 | locus YOR083W, strain WHI5, active compounds read low 0.941 | locus YOR106W, strain vam3, active compounds read low 0.942 | locus YOR136W, strain idh2, active compounds read low 0.979 | locus YOR144C, strain elg1, active compounds read low 0.986 | locus YOR184W, strain ser1, active compounds read low 0.995 | locus YOR231W, strain MKK1, active compounds read low 1.04 | locus YOR265W, strain rbl2, active compounds read low 0.982 | locus YOR270C, strain vph1, active compounds read low 0.966 | locus YOR290C, strain snf2, active compounds read low 0.958 | locus YOR316C, strain cot1, active compounds read low 0.982 | locus YPL051W, strain arl3, active compounds read low 0.973 | locus YPL055C, strain LGE1, active compounds read low 0.992 | locus YPL078C, strain atp4, active compounds read low 0.934 | locus YPL106C, strain sse1, active compounds read low 0.911 | locus YPL240C, strain hsp82, active compounds read low 0.993 | locus YPL256C, strain CLN2, active compounds read low 1.02 | locus YPR119W, strain clb2, active compounds read low 0.983 | locus YPR141C, strain kar3, active compounds read low 0.981 | locus YPR163C, strain tif3, active compounds read low 0.98 | locus YPR167C, strain met16, active compounds read low 0.985 | strain wtn01, active compounds read low 0.955
